Test results from the supplement of paper PMC12669032.
Unmarked numbers belong to inactive results.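 Rule for the calls: active = AUC reduced over 20% with Padj below 0.05 in at least 2 of 3 replicates; inactive = otherwise.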

Assays:
Test in all cases: growth AUC relative to DMSO control (median of replicates) (fraction); higher = more growth (less inhibition), active = hit call of the paper
Settings in all cases: 20 µM; 24 h
[1] = test system: Akkermansia muciniphila
Method in brief: (§1)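 Hourly OD600 readings over 24 h tracked anaerobic gut bacterial monocultures grown at 37 °C in mGAM from OD600 0.05 with 20 µM compound (1% DMSO). After the minimum OD was set to 0, area under the growth curve was normalised to the plate median of solvent-only wells, or to row and column medians on the industrial chemical plate. Values are medians of three biological replicates grown on separate days.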

[2] = test system: Bacteroides caccae
Method in brief: as §1

[3] = test system: Bacteroides clarus
Method in brief: as §1

[4] = test system: Bacteroides dorei
Method in brief: as §1

[5] = test system: Bacteroides stercoris
Method in brief: as §1

[6] = test system: Bacteroides thetaiotaomicron
Method in brief: as §1

[7] = test system: Bacteroides uniformis
Method in brief: as §1

[8] = test system: Bifidobacterium longum subsp. longum
Method in brief: as §1

[9] = test system: Clostridium difficile
Method in brief: as §1

[10] = test system: Collinsella aerofaciens
Method in brief: as §1

Compound	growth AUC [1]	growth AUC [2]	growth AUC [3]	growth AUC [4]	growth AUC [5]	growth AUC [6]	growth AUC [7]	growth AUC [8]	growth AUC [9]	growth AUC [10]
Cc1ccc2c(c1)[C@H](Nc1nc(N)nc(C(C)F)n1)[C@@H](C)C2 (stereo not given in full)	0.985	1	0.969	0.989	1.08	0.975	0.948	1.03	0.998	1.01
CCc1cc(C(=O)O)cc(CC)c1C1C(=O)N2CCOCCN2C1=O	1.02	1.04	1.03	1.05	1.07	0.999	1.02	1.04	0.976	1.03
S=C([S-])NCCNC(=S)[S-].S=C([S-])NCCNC(=S)[S-].[Mn+2].[Zn+2]	0.974	1.02	1.1	1.06	1.06	0.975	1.07	1.03	0.994	1.03
CCc1cccc(CC)c1N(COC)C(=O)C(=O)O	0.957	1.03	0.971	1.01	1.03	1.03	1.02	0.989	1.02	1.03
Cc1cc(CC(C)CC(C)(C)C)n(O)c(=O)c1.NCCO (stereo not given)	1.22	0.993	0.982	0.99	0.932	0.999	1	0.991	0.977	0.933
Cc1cccc(C)c1N(C(=O)CCl)C1CCOC1=O (stereo not given)	1.05	0.802	0.993	0.971	1.1	0.647 (active)	0.894	1.04	0.966	0.959
CCC/C(=N\OCC(C)Oc1ccc(Cl)cc1)C1=C(O)CC(C2CCCSC2)CC1=O (stereo not given)	0.924	0.949	0.958	1	0.843	0.901	0.939	0.91	1.02	0.973
CC(C)([CH2][Sn]([CH2]C(C)(C)c1ccccc1)([CH2]C(C)(C)c1ccccc1)[O][Sn]([CH2]C(C)(C)c1ccccc1)([CH2]C(C)(C)c1ccccc1)[CH2]C(C)(C)c1ccccc1)c1ccccc1	1.07	0.969	1.01	0.989	0.969	1.02	0.993	1.02	0.956	1.01
COC(=O)C(C)Oc1ccc(Oc2ncc(C(F)(F)F)cc2Cl)cc1 (stereo not given)	1.11	0.968	0.977	0.964	0.912	0.992	0.886	1.02	0.98	0.954
Oc1ccccc1	1.08	0.963	0.991	1.03	0.992	0.997	1.03	0.998	1.02	1
Cc1[nH]n(C)c(=O)c1C(=O)c1ccc(C(F)(F)F)cc1S(C)(=O)=O	0.91	1.06	0.997	1.02	1.01	0.978	1.01	0.977	0.989	1
Br[C@@H]1CC[C@@H](Br)[C@@H](Br)CC[C@H](Br)[C@H](Br)CC[C@H]1Br	1.04	0.941	1	0.985	1	0.978	0.977	0.979	1	0.815
CC1=C(c2ccccc2)C(=O)N(C(C)(C)c2cc(Cl)cc(Cl)c2)CO1	1.11	0.962	0.925	0.981	0.895	0.93	0.917	0.956	1.02	0.965
COc1cc(OC)nc(NC(=O)NS(=O)(=O)Nc2ccccc2C(=O)N(C)C)n1	1.01	1	0.983	1.02	0.982	0.986	1.01	0.975	0.974	0.992
CCOC(=O)Cc1[nH]nc2ccc(Cl)cc12	0.921	1.01	1.01	0.996	1.15	1.01	1.01	0.989	1	0.969
Cc1cc(C2CC2)nc(Nc2ccc(O)cc2)n1	0.829	0.999	0.967	0.994	0.968	0.943	0.957	1.04	0.982	0.975
O=C(O)[C@@H](S)[C@@H](S)C(=O)O	1.14	1.01	1.05	1.01	1.17	1.04	1.04	1.02	1.01	1.02
CCCN(CCOc1c(Cl)cc(Cl)cc1Cl)C(N)=O	0.911	0.899	0.959	0.935	0.98	0.961	0.894	0.971	0.987	0.993
CC(C)(NC(=O)C(Br)C(C)(C)C)c1ccccc1 (stereo not given)	0.896	1.01	0.924	0.995	0.766	0.971	1.06	0.84	1.01	1.01
CCNc1nc(NC(C)(C)C)nc(OC)n1	0.972	0.985	0.998	0.992	1.11	0.987	0.985	1.02	0.998	1.07
COc1cc(OC)c(Cl)cc1N	0.954	0.994	0.995	1.02	1.09	1.01	1.01	0.912	1.01	1.03
CCNc1nc(NCC)nc(OC)n1	0.914	1.02	1.02	1	1.01	0.967	0.992	0.957	1	0.992
Nc1ccc(O)cc1	0.951	1	1.01	0.998	1.11	1.01	1.03	0.921	1.01	1.01
Cn1cc(C(=O)Nc2ccccc2-c2cc(F)c(F)c(F)c2)c(C(F)F)n1	0.832	0.995	0.937	0.972	0.931	0.93	0.984	0.919	0.98	0.987
CCOc1ccc2c(c1)C(C)=CC(C)(C)N2	0.9	1.04	1	1	1.01	0.995	1.01	1.03	1.02	1.02
NC1=C(Cl)C(=O)c2ccccc2C1=O	0.886	1.12	0.716 (active)	0.965	0.83	0.906	0.88	0.887	0.938	1.01
